# hcDAF12 agonist – H. contortus DAF-12 nuclear receptor activators, primary screen, cell-based, luminescence, HEK293, lit1-tk-luc reporter; HEK293 hcDAF-12 lit1-tk-luc reporter; 0% DMSO, 100% Δ7-dafachronic acid; activation, % at 6.8 µM; 1.4% of 370,000 active; AID 652067, 2013;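 active = activation above the mean of all tested compounds plus 3 SD, cut at about 5.5% in these data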
# ssDAF12 agonist – S. stercoralis DAF-12 nuclear receptor activators, primary screen, cell-based, luminescence, HEK293, GRIP1 co-expression, lit1-tk-luc; Nuclear hormone receptor DAF-12 (Strongyloides stercoralis); 1% of 370,000 active; HEK293 ssDAF-12/GRIP1 lit1-tk-luc reporter; % of 3 µM dafachronic acid response; AID 652126, 2013; activation, % at 6.8 µM;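 active = activation above the mean over all tested compounds plus 3 SD, cut at about 0.9% in these data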
# DAX1 inh-1 – DAX1 (NR0B1) inhibitors on StAR promoter, primary screen, cell-based, luminescence, SF-1 (NR5A1), full-length DAX-1; HEK293T StAR-luciferase reporter, SF-1/DAX-1 repression relief; inhibition, % at 6.8 µM; 1.1% of 370,000 active; AID 652010, 2013;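 active = inhibition above the mean over all tested compounds plus 3 SD, cut at about 3.6% in these data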;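 note: higher inhibition means more luminescence from relief of DAX-1 repression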
# DAX1 inh-2 – DAX1 (NR0B1) inhibitors, primary screen, cell-based, HEK293, Gal4-DAX1, luciferase luminescence; Nuclear receptor subfamily 0 group B member 1 (Homo sapiens), P51843; AID 504766, 2011; 0.99% of 340,000 active; inhibition, % at 6.75 µM; HEK293 Gal4-DAX1 luciferase reporter;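 active = inhibition above the mean over all tested compounds plus 3 SD, cut at about 4.2% in these data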;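 note: inhibition shows as a rise in luminescence from relieved DAX1 repression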
# Target sequence (P51843 207-470 limits assumed): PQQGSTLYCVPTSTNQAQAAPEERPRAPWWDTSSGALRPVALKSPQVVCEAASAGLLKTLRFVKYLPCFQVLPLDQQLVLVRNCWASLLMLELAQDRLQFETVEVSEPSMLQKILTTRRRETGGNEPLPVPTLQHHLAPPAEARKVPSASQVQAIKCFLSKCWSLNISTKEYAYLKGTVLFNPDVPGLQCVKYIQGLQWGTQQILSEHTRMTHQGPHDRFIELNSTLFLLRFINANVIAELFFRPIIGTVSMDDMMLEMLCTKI
# hgDAF-12 ag – H. glycines DAF-12 receptor agonists, primary screen, cell-based, luminescence, HEK293, GAL4 fusion, UAS-luciferase. HEK293 GAL4-hgDAF12 UAS-luciferase reporter, agonist luminescence; normalized to butyrate control. activation, % at 6.8 µM. AID 687014, 2013. Nuclear hormone receptor DAF-12 (Heterodera glycines), GAL4 fusion. 1.8% of 370,000 active;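 active = activation above a cutoff set at the mean of all screened compounds plus 3 SD, cut at about 10% in these data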
# A number is an active result; n = inactive; x = no result given. Most compounds without a hit are left out; they make up all but 4.1% or so of the library.
SMILES,hcDAF12 agonist,ssDAF12 agonist,DAX1 inh-1,DAX1 inh-2,hgDAF-12 ag
O=C(NC1CCCCC1)C(c1ccnc2ccccc12)n1c(=O)c(-c2ccco2)nc2ccccc21 (stereo unspecified),n,1.1,n,x,n
Cc1ccc(OCC(=O)Nc2cccc(C)n2)c(C)c1,n,n,n,n,11
COc1ccc(-c2nc3c4ccccc4ccn3c2Cc2ccsc2)cc1OC,6.4,n,n,x,n
C/C(=N\NC(=O)c1nn(C)cc1Br)c1cccc(NC(=O)C(C)(C)C)c1,n,n,n,n,n
CCCCc1cc(=O)oc2c(CN(C)C)c(O)c(Cl)cc12,n,1.3,n,n,n
CC(=O)c1ccc(N2C(=NC(=O)COc3ccccc3)SC3CS(=O)(=O)CC32)cc1 (stereo unspecified),n,n,n,5.5,n
CCn1c(=O)c(C(=O)Nc2ccccc2F)c(O)c2ccccc21,6.2,n,n,n,n
COc1cc(C(=O)Oc2cc(C)[nH]c(=O)c2[N+](=O)[O-])cc(OC)c1OC,n,n,n,n,n
CC(NCC(=O)NCCc1ccc(S(N)(=O)=O)cc1)c1ccc(F)cc1 (stereo unspecified),n,n,n,n,n
O=C(CSc1nc2ccccc2nc1N1CCCCC1)N1CCN(S(=O)(=O)c2ccccc2)CC1,n,n,n,x,n
CN(C)CC[n+]1ccc(C(=O)c2ccccc2)cc1,n,n,n,5.1,n
COc1ccc(-c2cc(-c3ccc(OC)cc3)nc(-c3ccc4c(c3)NC(=O)CO4)c2)cc1,n,n,n,n,n
O=C(CCc1ccccc1)NNC(=O)c1ccccc1Br,n,n,n,5.0,n
CN(C)S(=O)(=O)c1ccc(N2CCCC2)c(C(=O)Nc2nc3ccc(F)cc3s2)c1,n,0.9,n,n,n
Nc1[nH]c(C(=O)c2ccccc2)c(-c2ccc(Cl)cc2F)c1C(=O)NCCc1c[nH]c2ccccc12,n,n,n,x,n
O=C(C[C@@H]1C/C=C\C[C@H](Cc2ccc(F)cc2)C(=O)OC[C@@H](Cc2c[nH]c3ccccc23)NC1=O)NCCO,n,n,n,n,n
CN=c1scc(C)n1/N=C/c1ccc(O)cc1,n,n,n,n,n
Cc1cccc2cc(CN(C(=O)c3cccc([N+](=O)[O-])c3)C(C)C)c(=O)[nH]c12,n,0.9,n,n,n
Cc1ccc2nc(-c3cccnc3)oc2c1,n,n,n,n,n
COC(=O)c1sc(NC(=O)c2ccc([N+](=O)[O-])o2)c(C#N)c1C,n,n,n,4.7,n
COc1ccccc1/C=C/C(=O)NCCC1=CCCCC1,n,n,n,n,12
COc1cc(-n2c(C)cc(O)cc2=O)ccc1Cl,n,n,n,x,n
COc1ccc2cc(C(=O)NCCCN3CCCC3=O)[nH]c2c1,6.2,n,n,n,n
CCOC(=O)C1=CCN(S(=O)(=O)c2ccccc2Br)C1c1ccc(C)cc1 (stereo unspecified),n,n,n,x,n
O=C(CCl)N1c2ccccc2Oc2ccc3ccccc3c21,n,n,n,n,n
SMILES,hcDAF12 agonist,ssDAF12 agonist,DAX1 inh-1,DAX1 inh-2,hgDAF-12 ag
COc1ccccc1NS(=O)(=O)c1cccc(C(=O)OCC(=O)Nc2cc(C)on2)c1,n,n,n,n,n
Nc1cccc(-c2nc3cc(S(=O)(=O)c4ccc5oc(-c6cccc(N)c6)nc5c4)ccc3o2)c1,n,n,n,n,n
O=C(Nc1ccc(S(=O)(=O)Nc2nccs2)cc1)C1=NN(c2ccccc2)C(=O)CC1,n,1.2,n,n,n
COC(=O)C(Cc1ccccc1)NC(=O)c1cccc(S(=O)(=O)N(C)C)c1 (stereo unspecified),n,n,n,4.4,n
CC(C)(C)c1ccc(NC(=O)c2cc(C3CCCN(S(=O)(=O)c4cccc5cccnc45)C3)on2)cc1 (stereo unspecified),n,n,n,x,n
Cc1cc(C(=O)Nc2sc3c(c2C#N)CCCC3)no1,n,n,n,n,12
O=C(Nc1ccc2c(c1)OCCO2)c1cnc2n(c1=O)CCS2,n,n,3.7,n,n
CC1CCCCN1C(=O)Nc1ccccc1Cl (stereo unspecified),n,n,n,5.1,n
CCN(C(=O)COC(=O)c1ccc2c(c1)OCO2)c1c(N)n(Cc2ccccc2)c(=O)[nH]c1=O,n,n,n,n,n
O=C(CN1C(=O)CCSc2ccccc21)Nc1ccc(Cl)cc1,n,n,n,x,n
CC(=O)N1CCC(=NNc2nc3ccccc3s2)CC1,6.5,n,n,n,n
O=C(Nc1ccc(N2CCCC2)cc1)c1cccc(Cl)c1,6.0,n,n,n,12
CCN(CC)CCCNC(=O)C1CCN(c2ncnc3c2sc2cccc(F)c23)CC1,n,1.0,n,n,n
O=[N+]([O-])c1cccc(OC[C@@H](O)CN2CCC(C(O)(c3ccccc3)c3ccccc3)CC2)c1,n,n,n,x,n
O=C(NC1CCCC1)C1CCCN1C(=O)Nc1ccccc1Cl (stereo unspecified),n,n,n,n,n
COCCNC(=O)C1(C)CCCN(Cc2ccc3ccccc3c2Br)C1 (stereo unspecified),n,n,n,x,n
CCOC(=O)c1sc(=NC(=O)c2cc(OC)c(OC)c(OC)c2)n(C)c1C,n,n,n,n,n
COc1cc(C(=O)N2CCCCC2c2cc(C(=O)Nc3ccccc3)no2)cc(OC)c1C (stereo unspecified),n,n,n,x,n
Cc1nn(-c2ccccc2)c2sc(C(=O)N3CCN(S(=O)(=O)c4ccc(Br)s4)CC3)cc12,n,n,n,x,n
FC(F)(F)c1cnc(COc2cc(Cl)cc(Cl)c2)c(Cl)c1,n,n,n,5.8,n
COC(=O)c1ccc(NC(=O)c2cccc(NC(=O)c3ccccc3)c2)cc1,n,n,n,n,n
c1ccc(CCn2nnnc2CN2CCCc3ccccc32)cc1,5.8,n,n,n,n
O=C(N/N=C1/CC2C=CCC12)c1ccco1 (stereo unspecified),n,1.0,n,n,11
COC(=O)CCN(C1CCCCC1)S(=O)(=O)c1ccc(S(=O)(=O)N2CCCCC2)cc1,5.8,n,n,n,n
COc1cccc(C(=O)N/N=C(/CCC(=O)O)c2ccccc2)c1,n,n,n,n,12
SMILES,hcDAF12 agonist,ssDAF12 agonist,DAX1 inh-1,DAX1 inh-2,hgDAF-12 ag
CCOC1=C2[C@@H](CN(S(=O)(=O)c3ccc(C)cc3)[C@H]2c2ccccc2Cl)[C@H]2C(=O)N(Cc3ccccc3)C(=O)[C@H]2C1,n,n,n,x,n
CCSc1nnc(NC(=O)/C=C/c2ccco2)s1,6.0,n,n,n,n
Cc1cccc(C)c1-n1nnnc1C1c2ccccc2OCC(=O)N1Cc1ccc(F)cc1 (stereo unspecified),n,n,n,x,n
CCCn1nc(NC(C)=O)c2cc3cccc(C)c3nc21,n,n,n,n,n
COc1cc2c(cc1OC)CN(C1CCCN(Cc3cccc(C(C)=O)c3)C1)CC2 (stereo unspecified),n,n,n,n,n
CN(Cc1ccccc1)C(=C(Cl)Cl)/C(=C1/NCCN1C)[N+](=O)[O-],n,n,n,5.4,n
CCOC(=O)c1ccc2c(c1)nc(SC/C(O)=C(\C#N)c1nc3ccccc3[nH]1)n2CC,n,1.6,n,n,n
COc1ccc(S(=O)(=O)n2c(C)nc3ccccc32)cc1C,n,n,n,n,12
CC1C(c2ccccc2)OCCN1C(=S)NC(=O)c1ccccc1 (stereo unspecified),n,n,n,n,n

# Source: PubChem BioAssay
